Measurements: PubChem BioAssay (NCATS)
Where “and” joins values, the source holds several entries; their conditions need not be identical. Equal values may be shown once. Inconclusive results are not listed. Calls of active or inactive are those of the source. Unless noted, calls follow the shape of the dose curve; as a rule, active = well fitted curve in the direction sought with a large enough effect; inconclusive = small, poorly fitted or top-dose-only effect, or another doubt; inactive = no such curve, though single readings can be large; an effect the other way counts as inactive or inconclusive.

Key:
[1] = molecular target: Mitogen-activated protein kinase 10 (Mus musculus) (UniProt Q61831); assay: JNK3 AlphaScreen Assay (AID 530; active = well fitted curve in either direction with a large enough effect, not every such curve was filed as active;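 also: kinase came from lysate of stimulated human HepG2 cells; signal reports phosphorylation of biotinylated GST-cJun 1-79 at Ser73 with 10 µM ATP; % is scaled to controls: 0 for no effect and ±100 for the full control effect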)
Summary of the method: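 Room-temperature AlphaScreen kinase assay; pre-activated HepG2 lysate as JNK3 source, biotin-GST-cJun(1-79) substrate, 10 uM ATP, compound 15 min preincubation.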

[2] = Cell Viability - N2a (AID 540); details: N2a mouse neuroblastoma cell viability; at 92.2 µM (top of the series);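 also: plate controls were DMSO alone for no effect and tamoxifen control for full effect; nearly all actives have a fitted effect of over 45% in size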
Summary of the method: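 Mouse neuroblastoma N2a cells (1500/well) were preincubated 5 hr at 37 °C, then exposed to compounds for 40 hr at 37 °C in complete medium. Viability was read as intracellular ATP by CellTiter-Glo luminescence; AC50 from Hill fits.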

[3] = Cell Viability - NIH 3T3 (AID 541); details: NIH 3T3 cell viability, qHTS; activity change, negative = cytotoxicity: at 92.2 µM (top of the series); also: nearly all actives have a fitted effect of over 25% in size; also: potency is read from the fitted curve at half-maximal effect;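 as to activity change, negative = cytotoxicity: plate controls were DMSO alone for no effect and tamoxifen positive control for full effect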
Summary of the method: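 NIH 3T3 mouse embryo fibroblasts (1000 cells/well) were plated in complete medium and treated with compound for 40 hr at 37 °C. Viability was read as intracellular ATP by CellTiter-Glo luminescence; AC50 values came from Hill-equation fits of concentration-response data.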

[4] = Cell Viability - HUV-EC-C (AID 542); also: nearly all actives have a fitted effect of over 35% in size; also: potency is read from the fitted curve at half-maximal effect; as to activity change, negative = cytotoxicity: % is scaled to controls: 0 for no effect and ±100 for the full control effect
Summary of the method: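 HUV-EC-C normal human vascular endothelial cells, 1000 cells/well, pre-incubated 5 hr at 37 °C, then exposed to compounds for 40 hr at 37 °C in complete medium. Viability measured as intracellular ATP by CellTiter-Glo luminescence; AC50 from Hill fits.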

[5] = Cell Viability - H-4-II-E (AID 543); also: nearly all actives have a fitted effect of over 35% in size; also: potency is read from the fitted curve at half-maximal effect
Summary of the method: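 Rat hepatoma H-4-II-E cells (1500/well) were plated, incubated 5 hr at 37 °C, then exposed to compounds for 40 hr at 37 °C. Cellular ATP was read by CellTiter-Glo luminescence; AC50 came from Hill-equation fits of concentration-response data.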

[6] = Cell Viability - SH-SY5Y (AID 544); also: nearly all actives have a fitted effect of over 55% in size; also: potency is read from the fitted curve at half-maximal effect
Summary of the method: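 Human neuroblastoma SH-SY5Y cells (1500/well) in complete medium were exposed to compounds for 40 hr at 37 °C; intracellular ATP was then quantified by CellTiter-Glo luminescence after 20 min at room temperature. AC50 came from Hill-equation concentration-response fits.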

[7] = Cell Viability - Renal Proximal Tubule (AID 545); details: renal proximal tubule cells viability, primary cells of rat origin; at 91.7 µM (top of the series);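 also: 0% = DMSO only and -100% = 100 µM tamoxifen; nearly all actives have a fitted effect of over 40% in size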
Summary of the method: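 Cytotoxicity is scored as a concentration-dependent drop in cellular ATP in primary rat renal proximal tubule cells exposed for 40 hr. AC50 derives from Hill modelling.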

[8] = Cell Viability - Mesenchymal (AID 546);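 also: cells exposed to compound for 40 hours before reading; 0% = DMSO only and -100% = 100 µM tamoxifen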
Summary of the method: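 AC50 values reflect the drop in intracellular ATP in a human kidney mesenchymal line derived from normal glomeruli. Treatment lasts 40 hr at 37 °C in complete medium, and the signal comes from CellTiter-Glo luminescence.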

ClC(Cl)Cl
inactive: outcome [1] | activity change, negative = cytotoxicity [2] -12.8% | activity change, negative = cytotoxicity [3] -17.2% | Potency [4] | Potency [5] | Potency [6] | activity change, negative = cytotoxicity [7] -11.2% | outcome [8]

CO
inactive: outcome [1] | activity change, negative = cytotoxicity [2] 8.2% | activity change, negative = cytotoxicity [3] -1.78% | Potency [4] | Potency [5] | Potency [6] | activity change, negative = cytotoxicity [7] 5.17% | outcome [8]

CC(C)O
inactive: outcome [1] | activity change, negative = cytotoxicity [2] -11.4% | Potency [4] | Potency [5] | Potency [6] | activity change, negative = cytotoxicity [7] 5.6% | outcome [8]

OC[C@H]1O[C@@H]2O[C@H]3[C@H](O)[C@@H](O)[C@@H](O[C@H]4[C@H](O)[C@@H](O)[C@@H](O[C@H]5[C@H](O)[C@@H](O)[C@@H](O[C@H]6[C@H](O)[C@@H](O)[C@@H](O[C@H]7[C@H](O)[C@@H](O)[C@@H](O[C@H]1[C@H](O)[C@H]2O)O[C@@H]7CO)O[C@@H]6CO)O[C@@H]5CO)O[C@@H]4CO)O[C@@H]3CO
inactive: outcome [1] | activity change, negative = cytotoxicity [2] -3.62% | activity change, negative = cytotoxicity [3] -6.68% | Potency [4] | Potency [5] | Potency [6] | activity change, negative = cytotoxicity [7] -2.88% | outcome [8]

C[C@H](CCC(=O)O)[C@H]1CC[C@H]2[C@@H]3CC[C@@H]4C[C@H](O)CC[C@]4(C)[C@H]3C[C@H](O)[C@]12C
inactive: outcome [1] | activity change, negative = cytotoxicity [2] -18.5% | Potency [4] | Potency [5] | Potency [6] | activity change, negative = cytotoxicity [7] -13.4% | outcome [8]
active: activity change, negative = cytotoxicity [3] -91.1%

C/C=C/C=C/C(=O)O
inactive: outcome [1] | activity change, negative = cytotoxicity [2] -0.963% | activity change, negative = cytotoxicity [3] 8.21% | Potency [4] | Potency [5] | Potency [6] | activity change, negative = cytotoxicity [7] -2.27% | outcome [8]

OCl
inactive: outcome [1] | activity change, negative = cytotoxicity [2] -0.881% | activity change, negative = cytotoxicity [3] -13.5% | Potency [4] | Potency [5] | Potency [6] | activity change, negative = cytotoxicity [7] 2.44% | outcome [8]

CC1=CCC2CC1C2(C)C (stereo unspecified)
inactive: outcome [1] | activity change, negative = cytotoxicity [2] 4.74% | activity change, negative = cytotoxicity [3] -3.47% | Potency [4] | Potency [5] | Potency [6] | activity change, negative = cytotoxicity [7] 2.31% | outcome [8]

OCc1ccccc1
inactive: outcome [1] | activity change, negative = cytotoxicity [2] 4.71% | activity change, negative = cytotoxicity [3] 7.44% | Potency [4] | Potency [5] | Potency [6] | activity change, negative = cytotoxicity [7] -2.17% | outcome [8]

CC[C@H]1OC(=O)[C@H](C)[C@@H](O[C@H]2C[C@@](C)(OC)[C@@H](O)[C@H](C)O2)[C@H](C)[C@@H](O[C@@H]2O[C@H](C)C[C@H](N(C)C)[C@H]2O)[C@](C)(O)C[C@@H](C)CN(C)[C@H](C)[C@@H](O)[C@]1(C)O
inactive: outcome [1] | activity change, negative = cytotoxicity [2] -23.6% | activity change, negative = cytotoxicity [3] -19.1% | Potency [5] | activity change, negative = cytotoxicity [7] -18.1% | outcome [8]

O.O.O.O.O.O.O.O=S(=O)([O-])[O-].[Co+2]
inactive: activity change, negative = cytotoxicity [2] -16.8% | activity change, negative = cytotoxicity [3] -26.9% | Potency [4] | Potency [6] | outcome [8]

OCC(O)CO
inactive: outcome [1] | activity change, negative = cytotoxicity [2] -3.4% and 8.03% | activity change, negative = cytotoxicity [3] -10.7% and -2.8% | Potency [4] | Potency [5] | Potency [6] | activity change, negative = cytotoxicity [7] -12.3% and -5.8% | outcome [8]

CC1=CC(=O)NS(=O)(=O)O1
inactive: outcome [1] | activity change, negative = cytotoxicity [2] -19.6% | activity change, negative = cytotoxicity [3] -8.99% | Potency [4] | Potency [5] | Potency [6] | activity change, negative = cytotoxicity [7] -8.28% | outcome [8]

O=c1n(CC2CO2)c(=O)n(CC2CO2)c(=O)n1CC1CO1 (stereo unspecified)
active: activity change, negative = cytotoxicity [3] -138% | Potency [5] 39.8 µM | Potency [6] 0.631 µM | activity change, negative = cytotoxicity [7] -90%

Oc1ccc(/C=C/c2cc(O)cc(O)c2)cc1
active: Potency [3] 31.6 µM | Potency [5] 31.6 µM
inactive: outcome [1] | Potency [4] | Potency [6] | activity change, negative = cytotoxicity [7] -14.2% | outcome [8]

CC(C)(C)CC(C)(C)c1ccc(OCCO)cc1
inactive: outcome [1] | activity change, negative = cytotoxicity [3] -28.8% | Potency [4] | Potency [6] | activity change, negative = cytotoxicity [7] -16.5% | outcome [8]

C[C@H]1O[C@@H](O[C@H]2[C@@H](O)C[C@H](O[C@H]3[C@@H](O)C[C@H](O[C@H]4CC[C@@]5(C)[C@H](CC[C@@H]6[C@@H]5C[C@@H](O)[C@]5(C)[C@@H](C7=CC(=O)OC7)CC[C@]65O)C4)O[C@@H]3C)O[C@@H]2C)C[C@H](O)[C@@H]1O
inactive: outcome [1] | Potency [5] | activity change, negative = cytotoxicity [7] -10.1% | outcome [8]
active: activity change, negative = cytotoxicity [3] -91% | Potency [4] 0.02 µM | Potency [6] 0.0126 µM

Nc1ncnc2c1ncn2[C@H]1CC[C@@H](CO)O1
inactive: outcome [1] | activity change, negative = cytotoxicity [2] 6.32% | activity change, negative = cytotoxicity [3] 7.1% | Potency [4] | Potency [5] | Potency [6] | activity change, negative = cytotoxicity [7] 2.7% | outcome [8]

Oc1cccc(O)c1O
inactive: outcome [1] | activity change, negative = cytotoxicity [2] -18.3% | Potency [4] | Potency [5] | activity change, negative = cytotoxicity [7] -27.7%

[O-][N+](=Nc1ccccc1)c1ccccc1
inactive: outcome [1] | activity change, negative = cytotoxicity [2] 4.21% | activity change, negative = cytotoxicity [3] -5.77% | Potency [4] | Potency [5] | Potency [6] | activity change, negative = cytotoxicity [7] -0.723% | outcome [8]

CCCCO
inactive: outcome [1] | activity change, negative = cytotoxicity [2] -5.68% and -4.88% | activity change, negative = cytotoxicity [3] -12.4% and 2.4% | Potency [4] | Potency [5] | Potency [6] | activity change, negative = cytotoxicity [7] -5.24% and 3.29% | outcome [8]

NC(N)=O
inactive: activity change, negative = cytotoxicity [2] 12.5% | activity change, negative = cytotoxicity [3] -1.75% | Potency [4] | Potency [5] | Potency [6] | activity change, negative = cytotoxicity [7] -9.08% | outcome [8]

Nc1nccs1
inactive: outcome [1] | activity change, negative = cytotoxicity [2] 4.71% | activity change, negative = cytotoxicity [3] -0.295% | Potency [4] | Potency [5] | Potency [6] | activity change, negative = cytotoxicity [7] 6.3% | outcome [8]
